Outcome data for 29 compounds are collected here from PubChem BioAssay (EPA / NIEHS).

Inconclusive results are not listed. The source made the active and inactive calls. How the source made its calls: active means hit-call score of the fitted dose curve at least 0.9, where 1 is the maximum; inconclusive means response in the unintended direction; inactive means score below 0.9.

Cytochrome P450 2C19 (Homo sapiens), sequence (P33261 whole entry, looked up): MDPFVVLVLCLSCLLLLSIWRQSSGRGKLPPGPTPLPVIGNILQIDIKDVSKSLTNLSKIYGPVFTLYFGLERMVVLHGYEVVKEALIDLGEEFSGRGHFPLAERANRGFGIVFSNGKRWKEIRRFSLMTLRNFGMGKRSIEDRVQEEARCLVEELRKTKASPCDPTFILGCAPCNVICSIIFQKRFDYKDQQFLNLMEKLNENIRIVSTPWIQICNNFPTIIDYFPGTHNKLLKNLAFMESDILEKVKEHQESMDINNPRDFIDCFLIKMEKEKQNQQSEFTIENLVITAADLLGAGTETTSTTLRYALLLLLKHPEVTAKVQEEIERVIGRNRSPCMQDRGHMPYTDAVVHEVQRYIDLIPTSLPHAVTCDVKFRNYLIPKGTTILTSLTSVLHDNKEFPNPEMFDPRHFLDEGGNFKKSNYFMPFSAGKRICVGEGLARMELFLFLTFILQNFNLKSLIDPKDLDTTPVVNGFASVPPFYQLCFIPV

Read-out in the assay: Cytochrome P450 2C19 (Homo sapiens) (UniProt P33261)
In words: CLD_CYP2C19_24hr: CellzDirect (CLD) Gene Expression Assay for xenobiotic metabolism (CYP2C19) at 24 hours (AID 2283687). As for the experimental part:
CLD_24hr is a cell-based, multiplexed-readout assay that uses hepatocyte, a human liver primary cell, with measurements taken at 24 hours after chemical dosing in a 96-well plate.CLD_CYP2C19_24hr is one of 16 assay component(s) measured or calculated from the CLD_24hr assay. It is designed to make measurements of mRNA induction, a form of inducible reporter, as detected with chemiluminescence signals by Quantitative Nuclease Protection Assay (qNPA) technology.Data from the assay component CLD_CYP2C19_24hr was analyzed at the endpoint, CLD_CYP2C19_24hr, in the positive analysis fitting direction relative to DMSO as the negative control and baseline of activity. Using a type of inducible reporter, gain-of-signal activity can be used to understand changes in the reporter gene as they relate to the gene CYP2C19. Furthermore, this assay endpoint can be referred to as a primary readout. To generalize the intended target to other relatable targets, this assay endpoint is annotated to the cyp intended target family, where subfamily is xenobiotic metabolism.
Human hepatocyte cultures were treated daily for two consecutive days with fresh dosing solutions containing appropriate concentrations of the 320 ToxCast chemicals (chemical identities were blinded to CellzDirect and other ToxCast collaborators), vehicle control (0.2% DMSO), and positive control inducers as summarized in Table 1. Due to the large number of treatment groups and chemicals examined, the ToxCast chemicals were divided into two groups (spanning two independent cultures of hepatocytes from separate donor preparations (Hu778: ToxCast plates 1 and 2; Hu776: ToxCast plates 3 and 4). Each preparation of human hepatocyte cultures was treated with respective vehicle control, medium only control, set of six positive controls/reference chemicals for the five hepatic receptor pathways, and a subset of eight of the ToxCast chemicals (indoxacarb, pyrithiobac-sodium, norflurazon, cyhalofop-butyl, methomyl, thiram, acetochlor, and propiconazole). These replicate data, coupled with internal replicates designed within the blinded ToxCast chemical library, provided additional data to evaluate interindividual differences between hepatocyte preparations and their potential impact on chemical profiles.Cell morphology and integrity were evaluated using phase-contrast microscopy as an indicator of hepatocyte cell health (Tyson & Green, 1987). Cultures for each treatment group (i.e., media, vehicle [0.2% DMSO], positive control inducers [multiple concentrations], and the ToxCast chemicals [multiple concentrations]) were observed and cell morphology was assessed relative to vehicle control cultures at each harvest time point (0, 6, 24, or 48 h). […] Images were evaluated at the conclusion of the study to assess changes in cell integrity and account for the effects of chemical exposure on uncharacteristic changes in concentration-dependent gene expression profiles. The results from these determinations of apparent cytotoxicity were annotated (yes/no) alongside the corresponding qNPA data for reference.At the conclusion of each treatment period, hepatocyte cultures (96-well) were washed with 1 volume of HBSS, lysed by addition of 25 ul ArrayPlate lysis buffer (HTG, Tucson, AZ), and 70 ul/well of Denaturation Oil, denatured by incubation at 95C for 10 min, and frozen at approximately -70C until analysis by nuclease protection assay (qNPA) (Roberts et al., 2007). For qNPA analysis, cell lysates were thawed at 50C for approximately 30 min, qNPA probes were added, and samples were incubated at 95C for 10 min to begin the detection process by denaturing the target RNA, dissociating the duplexes and secondary structure hybridization. At the conclusion of the hybridization period, S1 nuclease reagent was added to each sample to digest all nonprotected nucleotides at 50C for 60-90 min. […]
On to `CCNc1nc(Cl)nc(NC(C)C)n1`, for which the outcome was inactive.

Regarding `N#CC(CCc1ccc(Cl)cc1)(Cn1cncn1)c1ccccc1` (centres undefined), the compound was classed as inactive.

As to `COC(=O)N(OC)c1ccccc1COc1ccn(-c2ccc(Cl)cc2)n1`, the compound was called inactive.

`COc1cnc(OC)n2nc(NS(=O)(=O)c3c(OCC(F)F)cccc3C(F)(F)F)nc12`: the compound was classed as inactive.

As to `O=C(O)COc1nc(Cl)c(Cl)cc1Cl`, the result was inactive.

On to `CNC(=O)ON=CC(C)(C)SC`, for which the compound was called inactive.

Regarding `CC(C)C1(C)N=C(c2nc3ccccc3cc2C(=O)O)NC1=O` (centres undefined), the compound was classed as inactive.

Consider `COC(=O)c1ccccc1C(=O)OC`, for which the result was inactive.

As to `COc1nc(C)nc(NC(=O)NS(=O)(=O)c2ccccc2CCC(F)(F)F)n1`, the call was inactive.

Regarding `CO/C=C(/C(=O)OC)c1ccccc1Oc1cc(Oc2ccccc2C#N)ncn1`, the compound was called inactive.

`COc1nc(C)nc(NC(=O)NS(=O)(=O)c2ccccc2Cl)n1`: the compound was called inactive.

Regarding `COP(N)(=O)SC` (centres undefined), the outcome was inactive.

With `CC(C)(C)c1ccc(CSc2cnn(C(C)(C)C)c(=O)c2Cl)cc1`, the outcome was inactive.

On to `CCOC(=O)C(Cl)Cc1cc(-n2nc(C)n(C(F)F)c2=O)c(F)cc1Cl` (centres undefined), for which the result was inactive.

With `COP(=S)(OC)Oc1nc(Cl)c(Cl)cc1Cl`, the compound was called inactive.

In the case of `CCCCNC(=O)OCC#CI`, the call was inactive.

`CC1COC(Cn2cncn2)(c2ccc(Oc3ccc(Cl)cc3)cc2Cl)O1` (centres undefined): the compound was called inactive.

For `Oc1ccccc1-c1ccccc1`, the compound was classed as inactive.

`COc1nc(NC(C)C)nc(NC(C)C)n1`: the result was inactive.

As for `CS/C(C)=N/OC(=O)N(C)SN(C)C(=O)O/N=C(\C)SC`, the call was inactive.

Consider `COC(=O)C(C)Oc1ccc(Oc2ccc(Cl)cc2Cl)cc1` (centres undefined), for which the call was inactive.

For `CCCCNC(=O)n1c(NC(=O)OC)nc2ccccc21`, the call was inactive.

For the compound `C=CC1(C)OC(=O)N(c2cc(Cl)cc(Cl)c2)C1=O` (centres undefined), the result was inactive.

`O=C(O)c1nc(Cl)ccc1Cl`: the result was inactive.

`CCCCC(CC)COC(=O)c1ccccc1C(=O)OCC(CC)CCCC` (centres undefined): the compound was called inactive.

As for `CC(Oc1ccc(Cl)cc1Cl)C(=O)O` (centres undefined), the compound was called inactive.

Regarding `Cc1cc(Cl)ccc1OCC(=O)O`, the outcome was inactive.

Regarding `CCOC(=O)CC(SP(=S)(OC)OC)C(=O)OCC` (centres undefined), the compound was called inactive.

Regarding `CCON=C(CC)C1=C(O)CC(c2c(C)cc(C)cc2C)CC1=O` (centres undefined), the compound was classed as inactive.
